# According to article PMC7862700, “An all-to-all approach to the identification of sequence-specific readers for epigenetic DNA modifications on cytosine”:
# Key:
# Test in all cases: DAPPL (digital affinity profiling via proximity ligation, sequencing); 10 mM Tris-HCl pH 7.5, 50 mM NaCl, 1 mM DTT, 4% glycerol, room temperature, 30 min; GST-TFs on glutathione beads, 16-mer random dsDNA library, 0.1% formaldehyde crosslink after washing; high values mean tight binding
# Conditions in all cases: protein: recombinant; tags: N-terminal GST; dsDNA, one strand shown
# GABPA = molecular target: T1, GABPA (Homo sapiens, UniProt Q06546 1-454)
# T1 sequence: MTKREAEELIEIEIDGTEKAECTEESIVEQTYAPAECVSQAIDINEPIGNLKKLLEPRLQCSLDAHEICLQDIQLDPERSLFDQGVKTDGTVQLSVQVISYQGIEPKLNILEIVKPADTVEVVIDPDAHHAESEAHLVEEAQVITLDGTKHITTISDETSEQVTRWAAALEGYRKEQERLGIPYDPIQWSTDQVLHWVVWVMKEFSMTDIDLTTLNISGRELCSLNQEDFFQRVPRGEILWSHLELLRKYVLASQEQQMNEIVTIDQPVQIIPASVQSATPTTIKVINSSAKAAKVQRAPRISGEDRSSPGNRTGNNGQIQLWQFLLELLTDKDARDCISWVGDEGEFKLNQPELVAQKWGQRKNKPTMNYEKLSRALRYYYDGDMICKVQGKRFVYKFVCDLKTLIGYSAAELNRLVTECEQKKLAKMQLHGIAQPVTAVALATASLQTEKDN
# Method in brief: (§1)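 A tag-only sample was pooled with DNA-barcoded human transcription factors that had been expressed in yeast as GST fusions and captured on glutathione beads. The pools were incubated for 30 min at room temperature with 200 nmole of a random double-stranded 16-mer DNA library in Tris/NaCl/DTT/glycerol buffer, then washed, crosslinked with 0.1% formaldehyde, proximity-ligated (BsaI/T4 ligase, 1 h, 37 °C), PCR-amplified and sequenced on an Illumina NextSeq500. Binding signal is each hexamer's read frequency for a factor divided by its frequency for the tag-only sample.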
# ERG = molecular target: T2, ERG (Homo sapiens, UniProt P11308 1-479)
# T2 sequence: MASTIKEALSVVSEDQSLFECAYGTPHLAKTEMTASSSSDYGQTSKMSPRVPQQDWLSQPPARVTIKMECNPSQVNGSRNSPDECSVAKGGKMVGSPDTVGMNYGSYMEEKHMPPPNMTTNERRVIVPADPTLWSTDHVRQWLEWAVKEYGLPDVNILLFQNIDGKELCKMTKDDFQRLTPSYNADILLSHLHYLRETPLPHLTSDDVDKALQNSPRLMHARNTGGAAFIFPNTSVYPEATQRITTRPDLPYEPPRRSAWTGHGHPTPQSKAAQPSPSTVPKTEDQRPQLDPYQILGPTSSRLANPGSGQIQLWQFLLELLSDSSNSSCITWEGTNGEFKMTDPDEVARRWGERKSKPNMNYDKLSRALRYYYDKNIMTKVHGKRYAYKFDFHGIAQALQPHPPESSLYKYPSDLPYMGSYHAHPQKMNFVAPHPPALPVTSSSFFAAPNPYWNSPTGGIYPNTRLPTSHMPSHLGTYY
# Method in brief: as §1
# EHF = molecular target: T3, EHF (Homo sapiens, UniProt Q9NZC4 1-300)
# T3 sequence: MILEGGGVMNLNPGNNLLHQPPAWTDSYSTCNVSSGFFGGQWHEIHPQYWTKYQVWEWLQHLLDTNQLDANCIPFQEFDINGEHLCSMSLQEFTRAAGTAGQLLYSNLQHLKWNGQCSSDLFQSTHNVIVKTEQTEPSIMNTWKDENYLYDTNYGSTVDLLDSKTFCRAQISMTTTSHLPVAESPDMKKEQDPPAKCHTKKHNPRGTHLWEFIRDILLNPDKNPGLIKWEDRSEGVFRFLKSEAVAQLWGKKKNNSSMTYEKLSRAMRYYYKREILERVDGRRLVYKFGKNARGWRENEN
# Method in brief: as §1
# SPIB = SPIB (Homo sapiens, UniProt Q01892 1-262)
# SPIB, sequence (Q01892 whole entry): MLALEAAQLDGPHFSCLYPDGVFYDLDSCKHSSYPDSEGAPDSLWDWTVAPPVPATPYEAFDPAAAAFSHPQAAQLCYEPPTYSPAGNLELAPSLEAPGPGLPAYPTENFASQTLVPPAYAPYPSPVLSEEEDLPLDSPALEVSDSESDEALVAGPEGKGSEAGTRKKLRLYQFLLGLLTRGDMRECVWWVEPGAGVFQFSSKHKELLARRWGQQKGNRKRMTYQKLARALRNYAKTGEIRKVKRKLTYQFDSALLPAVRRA
# Method in brief: as §1
# ELK3 = molecular target: T4, ELK3 (Homo sapiens, UniProt P41970 1-407)
# T4 sequence: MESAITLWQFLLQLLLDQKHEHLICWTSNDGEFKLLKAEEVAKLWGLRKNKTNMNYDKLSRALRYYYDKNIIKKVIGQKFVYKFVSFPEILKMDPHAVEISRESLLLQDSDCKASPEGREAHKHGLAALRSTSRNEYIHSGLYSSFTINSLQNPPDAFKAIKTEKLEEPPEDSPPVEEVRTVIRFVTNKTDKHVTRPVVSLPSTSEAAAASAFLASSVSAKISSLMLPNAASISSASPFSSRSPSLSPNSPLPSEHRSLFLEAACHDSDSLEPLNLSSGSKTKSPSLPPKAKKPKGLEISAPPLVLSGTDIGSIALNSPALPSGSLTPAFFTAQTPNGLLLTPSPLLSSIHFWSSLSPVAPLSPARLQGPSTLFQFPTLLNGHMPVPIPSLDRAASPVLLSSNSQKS
# Method in brief: as §1
# SPIC = molecular target: T5, SPIC (Homo sapiens, UniProt Q8N5J4 1-248)
# T5 sequence: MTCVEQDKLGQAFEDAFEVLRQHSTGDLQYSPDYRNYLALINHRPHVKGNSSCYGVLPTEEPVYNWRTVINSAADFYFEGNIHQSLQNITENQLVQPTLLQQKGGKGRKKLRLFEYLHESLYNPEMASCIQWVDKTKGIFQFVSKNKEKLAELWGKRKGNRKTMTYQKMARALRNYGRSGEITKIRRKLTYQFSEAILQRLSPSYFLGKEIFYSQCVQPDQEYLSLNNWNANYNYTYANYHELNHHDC
# Method in brief: as §1
# ELF4 = ELF4 (Homo sapiens, UniProt Q99607 1-663)
# ELF4, sequence (Q99607 whole entry): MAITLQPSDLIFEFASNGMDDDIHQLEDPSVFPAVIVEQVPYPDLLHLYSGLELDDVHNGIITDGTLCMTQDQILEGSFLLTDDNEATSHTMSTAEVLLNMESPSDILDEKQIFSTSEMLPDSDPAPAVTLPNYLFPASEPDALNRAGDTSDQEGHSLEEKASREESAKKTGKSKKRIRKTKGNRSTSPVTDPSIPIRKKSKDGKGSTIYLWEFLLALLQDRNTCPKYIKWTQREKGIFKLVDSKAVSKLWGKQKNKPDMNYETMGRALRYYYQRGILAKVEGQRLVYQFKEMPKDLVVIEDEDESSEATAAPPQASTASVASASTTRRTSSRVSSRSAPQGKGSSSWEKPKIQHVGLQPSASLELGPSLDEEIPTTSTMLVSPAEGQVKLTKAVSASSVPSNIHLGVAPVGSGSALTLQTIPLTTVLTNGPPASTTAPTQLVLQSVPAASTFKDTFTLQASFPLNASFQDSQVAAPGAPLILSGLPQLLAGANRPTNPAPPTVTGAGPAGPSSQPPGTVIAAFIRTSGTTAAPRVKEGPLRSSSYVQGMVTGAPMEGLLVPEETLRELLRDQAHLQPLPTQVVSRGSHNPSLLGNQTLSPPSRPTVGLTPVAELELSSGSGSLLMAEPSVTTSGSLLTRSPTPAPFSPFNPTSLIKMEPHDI
# Method in brief: as §1
# ELK4 = molecular target: T6, ELK4 (Homo sapiens, UniProt P28324-2 1-405)
# T6 sequence: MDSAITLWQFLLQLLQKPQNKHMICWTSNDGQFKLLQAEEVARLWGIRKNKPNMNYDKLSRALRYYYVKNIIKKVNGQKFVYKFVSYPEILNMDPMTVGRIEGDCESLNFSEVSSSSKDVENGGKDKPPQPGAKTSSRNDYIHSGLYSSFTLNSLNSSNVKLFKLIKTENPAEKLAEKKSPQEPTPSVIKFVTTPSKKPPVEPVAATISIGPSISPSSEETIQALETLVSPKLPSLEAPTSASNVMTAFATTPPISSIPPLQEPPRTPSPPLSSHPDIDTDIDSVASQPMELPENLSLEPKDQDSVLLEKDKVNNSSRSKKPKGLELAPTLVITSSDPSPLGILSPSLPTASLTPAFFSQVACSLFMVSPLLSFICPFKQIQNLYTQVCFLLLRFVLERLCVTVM
# Method in brief: as §1
# ERF = molecular target: T7, ERF (Homo sapiens, UniProt P50548 1-548)
# T7 sequence: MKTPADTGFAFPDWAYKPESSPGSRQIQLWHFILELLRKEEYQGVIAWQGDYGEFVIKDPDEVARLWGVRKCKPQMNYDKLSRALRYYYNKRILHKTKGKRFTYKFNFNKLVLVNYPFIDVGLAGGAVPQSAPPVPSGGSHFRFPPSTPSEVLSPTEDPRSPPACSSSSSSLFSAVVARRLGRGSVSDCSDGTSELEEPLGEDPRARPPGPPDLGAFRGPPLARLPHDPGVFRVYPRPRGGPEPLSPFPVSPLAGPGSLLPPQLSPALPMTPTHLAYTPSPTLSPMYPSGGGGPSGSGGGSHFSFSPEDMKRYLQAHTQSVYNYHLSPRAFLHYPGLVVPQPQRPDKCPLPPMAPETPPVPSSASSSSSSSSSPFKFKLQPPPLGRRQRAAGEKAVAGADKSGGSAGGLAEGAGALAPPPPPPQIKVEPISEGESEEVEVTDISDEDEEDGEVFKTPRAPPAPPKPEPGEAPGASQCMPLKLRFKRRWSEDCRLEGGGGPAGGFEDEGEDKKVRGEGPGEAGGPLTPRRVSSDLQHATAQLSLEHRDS
# Method in brief: as §1
# ETV3L = molecular target: T8, ETV3L (Homo sapiens, UniProt Q6ZN32 1-361)
# T8 sequence: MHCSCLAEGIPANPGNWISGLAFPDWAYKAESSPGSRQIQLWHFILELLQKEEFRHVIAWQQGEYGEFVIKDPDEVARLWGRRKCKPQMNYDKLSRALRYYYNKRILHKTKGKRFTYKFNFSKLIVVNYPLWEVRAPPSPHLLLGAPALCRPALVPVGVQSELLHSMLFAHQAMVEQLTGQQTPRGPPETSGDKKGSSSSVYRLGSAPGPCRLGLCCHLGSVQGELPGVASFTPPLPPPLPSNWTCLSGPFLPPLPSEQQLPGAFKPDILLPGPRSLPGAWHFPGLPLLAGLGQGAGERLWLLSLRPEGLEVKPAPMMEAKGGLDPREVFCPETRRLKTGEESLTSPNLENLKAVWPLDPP
# Method in brief: as §1
# ETS2 = molecular target: T9, ETS2 (Homo sapiens, UniProt P15036 1-469)
# T9 sequence: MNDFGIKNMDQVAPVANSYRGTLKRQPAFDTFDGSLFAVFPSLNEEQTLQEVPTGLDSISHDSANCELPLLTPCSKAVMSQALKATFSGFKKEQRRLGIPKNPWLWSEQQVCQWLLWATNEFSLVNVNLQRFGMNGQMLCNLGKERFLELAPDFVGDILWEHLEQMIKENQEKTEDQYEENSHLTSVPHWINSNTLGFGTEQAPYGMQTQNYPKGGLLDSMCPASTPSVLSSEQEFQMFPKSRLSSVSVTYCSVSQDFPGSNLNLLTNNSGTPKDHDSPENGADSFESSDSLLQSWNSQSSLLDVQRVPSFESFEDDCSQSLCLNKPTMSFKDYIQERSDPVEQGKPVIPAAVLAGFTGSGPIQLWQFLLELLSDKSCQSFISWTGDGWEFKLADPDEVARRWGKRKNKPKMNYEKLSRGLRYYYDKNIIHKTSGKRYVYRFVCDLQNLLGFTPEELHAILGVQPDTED
# Method in brief: as §1
# ETV7 = molecular target: T10, ETV7 (Homo sapiens, UniProt Q9Y603 1-341)
# T10 sequence: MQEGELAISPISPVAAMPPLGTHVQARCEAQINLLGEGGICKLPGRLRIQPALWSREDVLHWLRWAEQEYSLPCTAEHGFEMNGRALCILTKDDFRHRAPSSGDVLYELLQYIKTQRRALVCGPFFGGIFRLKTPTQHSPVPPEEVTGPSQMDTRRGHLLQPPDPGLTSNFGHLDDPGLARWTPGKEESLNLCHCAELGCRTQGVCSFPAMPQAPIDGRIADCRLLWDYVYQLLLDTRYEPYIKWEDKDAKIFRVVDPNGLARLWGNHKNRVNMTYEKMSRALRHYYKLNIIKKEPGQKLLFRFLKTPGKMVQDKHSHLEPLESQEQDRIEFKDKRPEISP
# Method in brief: as §1
# ETV3 = molecular target: T11, ETV3 (Homo sapiens, UniProt P41162-2 1-143)
# T11 sequence: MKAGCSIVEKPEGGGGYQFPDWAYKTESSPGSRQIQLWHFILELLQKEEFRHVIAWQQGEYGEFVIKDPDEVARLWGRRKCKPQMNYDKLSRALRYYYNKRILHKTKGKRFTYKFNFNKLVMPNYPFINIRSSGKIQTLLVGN
# Method in brief: as §1
# ETV6 = ETV6 (Homo sapiens, UniProt P41212 1-452)
# ETV6, sequence (P41212 whole entry): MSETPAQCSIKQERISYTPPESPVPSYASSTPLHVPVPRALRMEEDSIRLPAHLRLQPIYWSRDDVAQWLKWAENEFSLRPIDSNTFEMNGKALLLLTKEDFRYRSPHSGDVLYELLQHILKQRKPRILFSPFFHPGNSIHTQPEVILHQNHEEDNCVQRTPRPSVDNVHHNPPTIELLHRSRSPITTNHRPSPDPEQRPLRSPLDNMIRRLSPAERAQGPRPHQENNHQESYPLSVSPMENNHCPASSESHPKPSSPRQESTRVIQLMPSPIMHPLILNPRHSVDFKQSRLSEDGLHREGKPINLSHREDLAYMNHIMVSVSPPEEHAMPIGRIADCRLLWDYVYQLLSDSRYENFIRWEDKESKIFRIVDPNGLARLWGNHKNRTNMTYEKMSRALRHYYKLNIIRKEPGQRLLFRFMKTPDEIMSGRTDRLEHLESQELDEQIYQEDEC
# Method in brief: as §1
sequence,measurement,setting,value
CATATG,binding signal,GABPA,"1.09 fold enrichment (6-mer frequency, TF over GST control)"
same,binding signal,ERG,"1.07 fold enrichment (6-mer frequency, TF over GST control)"
same,binding signal,EHF,"1.01 fold enrichment (6-mer frequency, TF over GST control)"
same,binding signal,SPIB,"1.04 fold enrichment (6-mer frequency, TF over GST control)"
same,binding signal,ELK3,"1.04 fold enrichment (6-mer frequency, TF over GST control)"
same,binding signal,SPIC,"1.01 fold enrichment (6-mer frequency, TF over GST control)"
same,binding signal,ELF4,"1.04 fold enrichment (6-mer frequency, TF over GST control)"
same,binding signal,ELK4,"1.11 fold enrichment (6-mer frequency, TF over GST control)"
same,binding signal,ERF,"1.06 fold enrichment (6-mer frequency, TF over GST control)"
same,binding signal,ETV3L,"1.06 fold enrichment (6-mer frequency, TF over GST control)"
same,binding signal,ETS2,"1.04 fold enrichment (6-mer frequency, TF over GST control)"
same,binding signal,ETV7,"1.14 fold enrichment (6-mer frequency, TF over GST control)"
same,binding signal,ETV3,"1.02 fold enrichment (6-mer frequency, TF over GST control)"
same,binding signal,ETV6,"1.03 fold enrichment (6-mer frequency, TF over GST control)"
